Measured values as given in ChEMBL document CHEMBL3988442, “University of Dundee, Small-Polar-MMV Screening Library” (2021).
The whole screen tested about 48,000 compounds, of which about 13,000 (27%) showed an effect of 50% or more. The list shows a part of the results.

What follows are compounds tested on Wolbachia pipientis (assay: Anti-Wolbachia Cell-Based Screen). Conditions: 5 µM.
Assay type: functional
Design: scale not given: in the data most compounds retested in dose-response had high values

SMILES	Percent Effect [%]
COc1c(C2CCCN2C(=O)c2cc(Cl)c[nH]2)c(C)nn1C (centres undefined)	7.72
NC(=O)c1csc(N2C[C@@H](CN3CCOCC3)[C@@H](CO)C2)n1	103.5
CC(C)C(=O)N1CCCc2c(cnn2-c2ccccc2)C1	142.7
c1cnc(-c2nc(CN3CCCC(Cn4cncn4)C3)cs2)nc1 (centres undefined)	1.551
Cc1cc(NC(=O)CCNC(C)(C)c2nc(C)c(C)s2)no1	-5.204
CC(NC(=O)NCCNc1ncccn1)c1cccs1 (centres undefined)	10.74
CN1CC2(CCN(C(=O)c3cccnc3)CC2)c2cccc(F)c21.Cl	104.8
COC(=O)c1cnc(C(=O)N(c2ccc(OC)c(F)c2)C(C)C)cn1	-7.917
COCC(=O)N1CCc2[nH]nc(-c3ccc4c(c3)OCO4)c2C1	-8.415
CCOC(=O)C1CCN(C(=O)c2cc(F)ccc2-n2cnnn2)CC1	122.3
COc1cc(C(=O)O)cc(I)c1OCC(=O)NCCc1ccccc1	109.3
CCCc1cc(C(=O)N2C[C@@H](C)[C@](O)(C3CCC3)C2)[nH]n1	-1.382
COCCC(=O)N(CCC#N)c1ccc2c(c1)OCCO2	95.73
CCc1[nH]ncc1C(=O)N1CCCC(n2ccnc2C(C)C)C1 (centres undefined)	-14.63
Cc1nnc(N2CCC(NS(C)(=O)=O)CC2)c(C#N)c1C	4.066
CN(Cc1cccnc1)C1CC2(CCN(c3ncccn3)CC2)C1.O=C(O)C(F)(F)F.O=C(O)C(F)(F)F	96.99
O=C(C1CCCc2[nH]ncc21)N1CCCC2(C1)OCCO2 (centres undefined)	23.68
CCOCC1CN(Cc2ccoc2)Cc2ncn(CC3CC3)c21 (centres undefined)	-9.148
COCCN(C)C[C@@H]1CN(C(=O)c2ccc(OC)c(F)c2)C[C@@H]1CO	94.27
CCc1nnc2n1CC(CNc1cnc3ccccc3n1)CC2 (centres undefined)	-8.213
Cn1ncc(N2CCC(CNC3Cc4ccccc4C3)C2)cc1=O (centres undefined)	-0.06487
CCCN(Cc1cccnc1)C1CC(C)(C)NC(C)(C)C1.O=C(O)CC(O)(CC(=O)O)C(=O)O	90.76
COCc1noc(-c2ccc(N(C)Cc3c(C)n[nH]c3C)nc2)n1	-8.806
O=C(Nc1ccc(F)cc1)C1CNCCN1C(=O)CCO (centres undefined)	-8.613
Cc1ccsc1CNc1ccccc1C(=O)N1CCNC(=O)C1	4.147
O=c1n(Cc2ccc(F)cc2)nc2ncccn12	93
Cc1ccccc1CCC(=O)N1CCc2ncnc(NCCO)c2CC1	-0.3127

SMILES	Percent Effect [%]
CN(C)C(=O)c1ccc2c(c1)N(C)C(CC(=O)NC(CO)CO)CO2 (centres undefined)	0.9161
CCOCC1CN(S(=O)(=O)c2ccccc2)Cc2nccn2C1 (centres undefined)	89.2
Cc1cc(NC(=O)Cc2ccccc2O)cnc1N1CCCCC1	13.35
CC(C)c1noc(CCC(=O)N2CCCC(n3ccnc3)C2)n1 (centres undefined)	13.44
O=C(NCC1CCCOC1)c1ccc(-c2ccccc2)[nH]c1=O (centres undefined)	111.2
O=C(O)C(=O)O.c1cnc(-c2noc(C3CN(Cc4ccsc4)C3)n2)cn1	20.73
CN1C[C@H](O)[C@]2(CCN(C(=O)COc3ccccc3)C2)S1(=O)=O	115.7
COCCC(=O)N1C[C@H]2CC[C@@H]1CN(C1Cc3ccccc3C1)C2	12.41
Cc1sc(-c2ccco2)nc1C(=O)N(CC1CCOC1)C1CC1 (centres undefined)	13.16
NC(=O)C1CCN(C(=O)NCc2ccccc2Cn2cncn2)CC1	-13.11
CCc1nc(NS(=O)(=O)c2ccc(F)cc2Cl)no1	2.388
CC(C)c1cc(C(=O)N2CCCN(Cc3ccccc3)CC2)n[nH]1	-13.62
O=C(C1CCOc2ccccc2C1)N1Cc2cnn(CCO)c2C1 (centres undefined)	-2.46
C[C@@H]1CN(C2(C(=O)N3CCOCC3)Cc3ccccc3C2)C[C@H](C)O1	-3.118
Cc1[nH]nc2ncc(C(=O)N3CCN(C(C)(C)C)CC3)cc12	13.12
CC(C)(CNC(=O)OC(C)(C)C)NC(=O)C1CC(=O)N(C2CC2)C1 (centres undefined)	10.96
Cc1cnn(CC(C)NCC(=O)Nc2ccc(Cl)cn2)c1 (centres undefined)	-4.944
Cc1cnn(CC2CCCN2C(=O)c2cccc(CC#N)c2)c1 (centres undefined)	-7.7
CCn1cc(NC(=O)NCC(O)CN2CCc3ccccc3C2)cn1 (centres undefined)	9.53
O=C(c1cc(Cl)c2c(c1)OCCCO2)N(CC1CCOC1)C1CC1 (centres undefined)	-3.487
Cn1ccnc1C(=O)N[C@@H]1CN(Cc2ccc(F)cc2)[C@@H]2CCCO[C@@H]21.O=C(O)C(F)(F)F	106
CC1COCCN1Cc1noc(C(C)(C)C)n1 (centres undefined)	91.93
COc1ccc(C(C(=O)O)N2CCC(O)(c3cccnc3)CC2)cc1Cl (centres undefined)	2.828
COc1ccc(C(=O)NCC(C)(O)CCc2ccccc2)cc1 (centres undefined)	-2.442
Cc1cnc(NCC(C)(C)N2CCN(C)CC2)nc1	-0.3057
Cn1cc(N2CCN(c3ccc(C#N)cc3F)CC2=O)cn1	-27.57
Cc1nc(CN2CCCC(N(C)Cc3nc(C)c(C)o3)C2)no1 (centres undefined)	-3.907
